According to PubChem BioAssay (NCATS):
Values joined by “and” are separate entries in the source; they are usually repeats but may differ in a detail not shown here. Equal values may be shown once. Results filed as inconclusive are left out. Active and inactive are the calls of the source. Unless noted, calls come from the whole dose curve; as a rule, active = well fitted curve in the direction sought with a large enough effect; inconclusive = small, poorly fitted or top-dose-only effect, or another doubt; inactive = no such curve, though single readings can be large; an effect the other way counts as inactive or inconclusive.

Assays:
[1] = target: Retinoic acid receptor RXR-alpha (Homo sapiens) (UniProt P19793); test: qHTS assay for small molecule antagonists of retinoid X receptor alpha signaling (AID 588546; active = well fitted inhibition curve with a large enough effect in the signal ratio, with a control signal flat, not every such curve was filed as active; the % refers to the signal ratio;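 note: cells stimulated with 9-cis-retinoic acid as agonist; % is set by controls: 0 for no effect and ±100 for the full control effect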); conditions: HEK293T RXRa-UAS-bla, beta-lactamase ratio, antagonist mode
In short: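 Beta-lactamase reporter inhibition, read as CCF4 fluorescence ratio (ex 405, em 460/530 nm) after 2 h at RT. HEK293T UAS-bla cells, 2500/well, were stimulated with 9-cis-RA at 500 or 100 nM final alongside test compound for 18 h at 37 C.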

[2] = target: Thyroid hormone receptor beta (Homo sapiens) (UniProt P10828); test: qHTS assay for small molecule antagonists of thyroid hormone receptor beta signaling (AID 588547; active = well fitted inhibition curve with a large enough effect in the signal ratio, with a control signal flat, not every such curve was filed as active; the % refers to the signal ratio;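 note: cells stimulated with 0.4 nM T3 agonist during compound exposure; series mostly up to about 77 µM; % is set by controls: 0 for no effect and ±100 for the full control effect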); conditions: TR-UAS-bla HEK293, beta-lactamase ratio, antagonist mode, 18 h
In short: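 TR-UAS-bla GripTite HEK293 cells in 2% charcoal/dextran FBS medium; compounds 0.59 nM to 92 uM with T3 at 0.4nM final, 18 h at 37 C. Beta-lactamase read by CCF4 fluorescence (460/530 nm); Hill fits gave IC50 and efficacy.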

[3] = target: Voltage-gated inwardly rectifying potassium channel KCNH2 (Homo sapiens) (UniProt Q12809); test: qHTS Assay for Small Molecule Inhibitors of the Human hERG Channel Activity (AID 588834);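 note: top concentration of the series differs between compounds; % is set by controls: 0 for no effect and ±100 for the full control effect; lower thallium flux fluorescence means stronger hERG block; nearly all actives have a fitted effect of over 50% in size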
In short: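 Measured: FluxOR fluorescence after thallium stimulation in U2OS cells transduced with hERG by baculovirus. Compounds pre-incubated around 10 min; medium Opti-MEM with 2% FCS. AC50 from Hill equation.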

[4] = qHTS assay for small molecule agonists of the antioxidant response element (ARE) signaling pathway (AID 651741; active = well fitted activation curve with a large enough effect in the signal ratio; the % refers to the signal ratio; note: % of control where 0% means no effect)
In short: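 HepG2 ARE-bla cells plated at 2,000 cells/well and incubated 5 h at 37 C/5% CO2 received 23 nL compound in DMSO. After 16 h at 37 C, LiveBLAzer B/G FRET substrate was applied for 2 h at room temperature and fluorescence read.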

[5] = qHTS assay for small molecule activators of the p53 signaling pathway (AID 651743; active = well fitted activation curve with a large enough effect in the signal ratio, not every such curve was filed as active; the % refers to the signal ratio; note: series mostly up to about 92 µM; % of control where 0% means no effect); conditions: HCT-116 p53RE-bla, beta-lactamase FRET ratio, 16 h; activation: stronger effect = higher value
In short: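 HCT-116 p53RE-bla, 4,000 cells/well; 5 h settle; cpd/DMSO 16 h, 37 C; LiveBLAzer B/G 2 h RT; fluorescence intensity.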

[6] = qHTS assay for small molecule activators of the nuclear factor-kappa B (NF-kB) signaling pathway (AID 651749; active = well fitted activation curve with a large enough effect in the signal ratio; the % refers to the signal ratio; note: series mostly up to about 77 µM; % of control where 0% means no effect); conditions: NF-kB-bla ME-180 cells, beta-lactamase FRET ratio, 16 h; activation: stronger effect = higher value
In short: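 Incubation lasted 16 hr at 37C in 5% CO2 after 23 nL compound addition to ME-180 NF-kB-bla cells. Activation appears as beta-lactamase-mediated FRET loss.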

[7] = target: Tumor necrosis factor (Homo sapiens) (UniProt P01375); test: qHTS assay to identify small molecules that stimulate Tumor Necrosis Factor-alpha (TNF-alpha) secretion (AID 651757; active = well fitted curve in the direction sought with a large enough effect in the signal ratio; the % refers to the signal ratio; note: 0% is about no effect)
In short: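 THP-1 cells were exposed to compounds for 17 hrs at 37 C, after which secreted TNF-alpha was measured by homogeneous HTRF (TR-FRET) using cryptate- and XL665-labeled anti-TNF-alpha antibodies, read after 3 hr at room temperature.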

[8] = qHTS assay to identify small molecules that stimulate interleukin-8 (IL-8) secretion (AID 651758; active = well fitted activation curve with a large enough effect in the signal ratio; the % refers to the signal ratio; note: 0% is about no effect)
In short: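 THP-1 cells (2000/well) exposed to compound 16 h at 37 C; secreted IL-8 then detected by HTRF with cryptate- and XL665-labelled anti-IL-8 antibody pair after 1-3 h at room temperature.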

[9] = qHTS assay for environmental chemicals that activate the Aryl hydrocarbon Receptor (AhR) signaling pathway (AID 651777); conditions: 1A2-DRE human hepatoma cells, luciferase, 24 h; activation: stronger effect = higher value; note: % of control where 0% means no effect; nearly all actives have a fitted effect of over 15% in size
In short: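 Quantitative HTS in stably transfected human liver-derived cells whose luciferase gene sits downstream of the CYP1A2 promoter and dioxin response element. After 24 hr exposure at 37 C, One-Glo luminescence was measured.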

[10] = target: Nuclear receptor ROR-gamma (Homo sapiens) (UniProt P51449); test: qHTS assay for small molecule antagonists of the retinoid-related orphan receptor gamma (ROR-gamma) signaling pathway (AID 651802); note: series mostly up to about 92 µM; % is set by controls: 0 for no effect and ±100 for the full control effect; nearly all actives have a fitted effect of over 60% in size
In short: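 CHO cells carrying TET-inducible ROR-gamma and an ROR response element–luciferase reporter were exposed to compound, then induced with doxycycline. After 16hr at 37C, luminescence was read; lower signal indicates antagonism.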

[11] = qHTS assay for small molecule agonists of the antioxidant response element (ARE) signaling pathway measured by Nrf2-dependant transcriptional activity (AID 720636; active = well fitted curve in the direction sought with a large enough effect in the repeat runs; an effect the other way counts as inactive or inconclusive; note: % of control where 0% means no effect)
In short: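 Quantitative HTS format in HepG2 cells stably expressing an ARE-luciferase reporter; 16 hr compound treatment at 37 C, luciferase signal detected with ONE-Glo.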

[12] = qHTS assay for small molecule antagonists of the retinoid-related orphan receptor gamma (ROR-gamma) signaling pathway - cell viability counter screen (AID 720652; active = well fitted curve in the direction sought with a large enough effect in the repeat runs; an effect the other way counts as inactive or inconclusive;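 note: series mostly up to about 92 µM; compound exposure lasted 16 hr before ATP read; % is set by controls: 0 for no effect and ±100 for the full control effect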)
In short: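 Counter screen in CHO cells carrying TET-inducible ROR-gamma and an ROR response element-luciferase reporter; cells plated 5 hr, compound pinned, doxycycline added, then 16 hr at 37 C. Viability read as intracellular ATP by CellTiter-Glo luminescence.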

[13] = qHTS assay for small molecule agonists of the antioxidant response element (ARE) signaling pathway measured by Nrf2-dependant transcriptional activity - cell viability counter screen (AID 720653; active = well fitted curve in the direction sought with a large enough effect in the repeat runs; an effect the other way counts as inactive or inconclusive; note: % is set by controls: 0 for no effect and ±100 for the full control effect); conditions: ARE-bla HepG2 viability, CellTiter-Glo ATP luminescence, 16 h; stronger effect = lower value
In short: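 ARE-bla HepG2 cells treated with compounds for 16 h at 37C; this counter screen measures viability as intracellular ATP by CellTiter-Glo luminescence after 30 min at room temperature.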

[14] = qHTS assay for cell viability of HEK293 cells (AID 743288); conditions: ATP luminescence (CellTiter-Glo), 18 h; max response: stronger effect = lower value; note: % is set by controls: 0 for no effect and ±100 for the full control effect; nearly all actives have a fitted effect of over 50% in size
In short: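 The Tox21 protocol used parental HEK293 cells treated for 18 h at 37 C with compounds delivered by pintool; ATP-coupled luminescence after 30 min at room temperature gave viability.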

[15] = qHTS assay for cell viability of the p53RE-bla HCT-116 cell line (AID 743292); note: % is set by controls: 0 for no effect and ±100 for the full control effect; nearly all actives have a fitted effect of over 55% in size
In short: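 Viability of compound-treated p53RE-bla HCT-116 cells is taken from ATP-dependent luciferase luminescence. Treatment lasts 16 h at 37 C after a 5 h settling period; detection follows 30 min at room temperature.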

[16] = target: Rap guanine nucleotide exchange factor 3 (Homo sapiens) (UniProt O95398); test: Confirmatory qHTS for antagonist of cAMP-regulated guanine nucleotide exchange factor 3 (EPAC1) (AID 1645880);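 note: plate controls were DMSO only for no effect and full effect of the ATA control for full effect; nearly all actives have a fitted effect of over 55% in size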
In short: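 Nucleotide exchange uses 100 nM EPAC1, 250 nM RAP1B-BODIPY-GDP and 50 uM GDP, with compounds in a concentration-titration series. After 5 min at room temperature, fluorescence (480 nm ex/540 nm em) is read every 5 min for 30 min. Data are normalized to control ATA and DMSO.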

[17] = target: Rap guanine nucleotide exchange factor 3 (Homo sapiens) (UniProt O95398); test: Confirmatory qHTS for agonist of cAMP-regulated guanine nucleotide exchange factor 3 (EPAC1) (AID 1645881);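 note: EPAC1 catalysed release of BODIPY-GDP from Rap1B seen as fluorescence loss; 100% = effect of cAMP agonist control; nearly all actives have a fitted effect of over 75% in size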
[18] = target: Rap guanine nucleotide exchange factor 4 (Homo sapiens) (UniProt Q8WZA2); test: Confirmatory qHTS for agonist of cAMP-regulated guanine nucleotide exchange factor 4 (EPAC2) (AID 1645884);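 note: nucleotide exchange releases bodipy-GDP from Rap1 and this lowers its fluorescence; % is set by controls: 0 for no effect and ±100 for the full control effect; nearly all actives have a fitted effect of over 65% in size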
[19] = target: Rap guanine nucleotide exchange factor 4 (Homo sapiens) (UniProt Q8WZA2); test: Confirmatory qHTS for antagonist of cAMP-regulated guanine nucleotide exchange factor 4 (EPAC2) (AID 1645885); note: % is set by controls: 0 for no effect and ±100 for the full control effect; nearly all actives have a fitted effect of over 25% in size
[20] = target: Rap guanine nucleotide exchange factor 3 (Homo sapiens) (UniProt O95398); test: Counterscreen qHTS for antagonist of cAMP-regulated guanine nucleotide exchange factor 3 (EPAC1) (AID 1645888);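 note: fluorescence loss as bound BODIPY-GDP is released from Rap1B; % of control where 0% means no effect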
In short: (§1)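 Rap1B–BODIPY-GDP (250 nM) with 50 uM GDP; compounds pin-transferred to 9.74 nM–152 uM final (activator) or from 7.32 nM upwards (inhibitor). Fluorescence Ex/Em 480/540 nm read at 5 and 30 min, then after adding cAMP or buffer, at room temperature.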

[21] = target: Rap guanine nucleotide exchange factor 3 (Homo sapiens) (UniProt O95398); test: Counterscreen qHTS for agonist of cAMP-regulated guanine nucleotide exchange factor 3 (EPAC1) (AID 1645889); note: % of control where 0% means no effect; nearly all actives have a fitted effect of over 40% in size
In short: as §1

[22] = target: Nuclear receptor subfamily 1 group I member 2 (Rattus norvegicus) (UniProt Q9R1A7); test: qHTS assay for small molecule activators of the rat pregnane X receptor (rPXR) signaling pathway (AID 651751; call rule not given here; note: 0% is about no effect); conditions: rPXR reporter cells, luciferase (One-Glo), 24 h
[23] = qHTS assay for small molecule activators of the human pregnane X receptor (PXR) signaling pathway (AID 720659; call rule not given here; note: 0% is about no effect)

Sequence of Rap guanine nucleotide exchange factor 3 (Homo sapiens) (O95398 whole entry, looked up): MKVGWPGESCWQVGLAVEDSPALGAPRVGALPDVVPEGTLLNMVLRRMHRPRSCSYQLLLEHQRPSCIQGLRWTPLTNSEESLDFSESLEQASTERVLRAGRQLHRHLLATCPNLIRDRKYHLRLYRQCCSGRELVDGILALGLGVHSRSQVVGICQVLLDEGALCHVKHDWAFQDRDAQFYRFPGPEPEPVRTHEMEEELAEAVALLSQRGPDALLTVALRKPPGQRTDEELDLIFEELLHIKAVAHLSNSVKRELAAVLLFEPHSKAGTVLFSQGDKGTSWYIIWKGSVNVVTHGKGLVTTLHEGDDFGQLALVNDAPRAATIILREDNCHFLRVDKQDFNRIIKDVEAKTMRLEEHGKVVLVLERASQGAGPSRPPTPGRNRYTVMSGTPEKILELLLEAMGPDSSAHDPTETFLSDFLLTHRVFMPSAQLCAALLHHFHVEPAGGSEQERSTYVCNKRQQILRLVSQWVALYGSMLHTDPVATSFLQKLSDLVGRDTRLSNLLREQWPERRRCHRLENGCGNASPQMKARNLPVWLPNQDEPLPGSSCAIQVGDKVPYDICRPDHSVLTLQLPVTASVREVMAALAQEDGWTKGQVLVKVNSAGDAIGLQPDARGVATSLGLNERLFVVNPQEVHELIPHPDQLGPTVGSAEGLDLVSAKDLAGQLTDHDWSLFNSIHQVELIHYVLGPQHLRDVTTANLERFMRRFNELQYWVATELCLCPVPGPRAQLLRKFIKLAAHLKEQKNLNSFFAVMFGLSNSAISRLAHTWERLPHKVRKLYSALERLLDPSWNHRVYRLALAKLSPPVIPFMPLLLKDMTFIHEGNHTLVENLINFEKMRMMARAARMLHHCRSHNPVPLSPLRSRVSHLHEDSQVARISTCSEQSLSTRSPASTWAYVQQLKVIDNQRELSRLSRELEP
Sequence of Rap guanine nucleotide exchange factor 4 (Homo sapiens) (Q8WZA2 whole entry, looked up): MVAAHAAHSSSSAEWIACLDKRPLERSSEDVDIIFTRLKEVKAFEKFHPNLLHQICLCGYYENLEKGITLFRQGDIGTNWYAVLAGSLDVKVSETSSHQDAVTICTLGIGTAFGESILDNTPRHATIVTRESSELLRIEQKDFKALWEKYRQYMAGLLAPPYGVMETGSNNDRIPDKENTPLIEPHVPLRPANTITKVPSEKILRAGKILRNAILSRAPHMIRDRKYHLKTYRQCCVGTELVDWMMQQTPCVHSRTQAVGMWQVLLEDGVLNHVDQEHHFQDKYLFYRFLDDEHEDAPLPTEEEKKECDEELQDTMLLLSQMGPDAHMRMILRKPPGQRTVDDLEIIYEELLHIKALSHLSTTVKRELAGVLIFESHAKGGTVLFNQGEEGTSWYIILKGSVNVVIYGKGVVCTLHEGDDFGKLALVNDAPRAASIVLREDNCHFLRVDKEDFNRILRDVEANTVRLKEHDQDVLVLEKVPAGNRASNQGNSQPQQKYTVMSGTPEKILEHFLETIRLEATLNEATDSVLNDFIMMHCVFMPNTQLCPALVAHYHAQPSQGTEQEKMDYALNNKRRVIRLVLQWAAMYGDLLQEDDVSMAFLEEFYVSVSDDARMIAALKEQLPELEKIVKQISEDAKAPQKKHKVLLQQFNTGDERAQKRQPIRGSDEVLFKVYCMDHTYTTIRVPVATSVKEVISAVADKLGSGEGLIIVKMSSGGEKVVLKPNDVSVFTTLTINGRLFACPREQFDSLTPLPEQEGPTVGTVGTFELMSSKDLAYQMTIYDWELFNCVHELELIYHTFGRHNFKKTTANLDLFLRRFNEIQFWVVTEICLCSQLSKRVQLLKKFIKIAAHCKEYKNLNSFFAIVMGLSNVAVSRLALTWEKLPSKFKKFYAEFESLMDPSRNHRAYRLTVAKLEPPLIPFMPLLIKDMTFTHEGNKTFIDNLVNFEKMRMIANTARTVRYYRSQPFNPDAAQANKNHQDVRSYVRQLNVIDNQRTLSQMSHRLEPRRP
Sequence of Nuclear receptor subfamily 1 group I member 2 (Rattus norvegicus) (Q9R1A7 whole entry, looked up): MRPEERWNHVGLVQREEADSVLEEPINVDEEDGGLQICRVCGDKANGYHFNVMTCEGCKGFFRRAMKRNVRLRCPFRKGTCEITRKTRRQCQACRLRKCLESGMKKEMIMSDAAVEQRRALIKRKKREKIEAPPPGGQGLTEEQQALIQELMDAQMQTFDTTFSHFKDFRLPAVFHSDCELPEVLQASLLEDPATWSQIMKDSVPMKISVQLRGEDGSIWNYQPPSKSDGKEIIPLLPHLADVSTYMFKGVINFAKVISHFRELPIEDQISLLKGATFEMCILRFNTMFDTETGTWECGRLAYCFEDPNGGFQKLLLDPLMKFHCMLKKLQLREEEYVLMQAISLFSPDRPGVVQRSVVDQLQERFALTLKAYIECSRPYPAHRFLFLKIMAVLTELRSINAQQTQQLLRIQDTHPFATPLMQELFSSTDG
Sequence of Retinoic acid receptor RXR-alpha (Homo sapiens) (P19793 whole entry, looked up): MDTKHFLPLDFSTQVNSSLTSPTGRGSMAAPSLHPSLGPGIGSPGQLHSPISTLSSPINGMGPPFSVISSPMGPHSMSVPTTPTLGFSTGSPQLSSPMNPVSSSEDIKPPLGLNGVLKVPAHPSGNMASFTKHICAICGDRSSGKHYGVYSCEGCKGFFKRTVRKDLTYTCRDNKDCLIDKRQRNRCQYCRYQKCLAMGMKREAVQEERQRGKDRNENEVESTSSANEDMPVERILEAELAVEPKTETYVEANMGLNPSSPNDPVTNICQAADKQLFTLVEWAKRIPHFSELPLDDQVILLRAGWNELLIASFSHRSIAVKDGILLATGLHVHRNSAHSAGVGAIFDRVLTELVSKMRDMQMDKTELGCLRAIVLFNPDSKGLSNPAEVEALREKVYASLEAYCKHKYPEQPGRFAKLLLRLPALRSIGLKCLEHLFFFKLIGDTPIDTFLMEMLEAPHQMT
Sequence of Thyroid hormone receptor beta (Homo sapiens) (P10828 whole entry, looked up): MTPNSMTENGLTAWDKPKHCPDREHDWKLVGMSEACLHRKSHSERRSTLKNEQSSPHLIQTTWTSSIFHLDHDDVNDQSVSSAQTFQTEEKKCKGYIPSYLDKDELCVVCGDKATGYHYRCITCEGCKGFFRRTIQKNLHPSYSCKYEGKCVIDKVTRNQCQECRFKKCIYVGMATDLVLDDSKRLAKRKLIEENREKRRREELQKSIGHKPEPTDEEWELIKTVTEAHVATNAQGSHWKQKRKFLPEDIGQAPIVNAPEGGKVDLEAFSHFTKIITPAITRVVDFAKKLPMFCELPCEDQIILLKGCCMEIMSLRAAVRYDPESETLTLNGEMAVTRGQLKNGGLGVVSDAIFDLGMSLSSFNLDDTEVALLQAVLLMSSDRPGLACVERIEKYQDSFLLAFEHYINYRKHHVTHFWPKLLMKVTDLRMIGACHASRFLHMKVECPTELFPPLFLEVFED
Sequence of Nuclear receptor ROR-gamma (Homo sapiens) (P51449 whole entry, looked up): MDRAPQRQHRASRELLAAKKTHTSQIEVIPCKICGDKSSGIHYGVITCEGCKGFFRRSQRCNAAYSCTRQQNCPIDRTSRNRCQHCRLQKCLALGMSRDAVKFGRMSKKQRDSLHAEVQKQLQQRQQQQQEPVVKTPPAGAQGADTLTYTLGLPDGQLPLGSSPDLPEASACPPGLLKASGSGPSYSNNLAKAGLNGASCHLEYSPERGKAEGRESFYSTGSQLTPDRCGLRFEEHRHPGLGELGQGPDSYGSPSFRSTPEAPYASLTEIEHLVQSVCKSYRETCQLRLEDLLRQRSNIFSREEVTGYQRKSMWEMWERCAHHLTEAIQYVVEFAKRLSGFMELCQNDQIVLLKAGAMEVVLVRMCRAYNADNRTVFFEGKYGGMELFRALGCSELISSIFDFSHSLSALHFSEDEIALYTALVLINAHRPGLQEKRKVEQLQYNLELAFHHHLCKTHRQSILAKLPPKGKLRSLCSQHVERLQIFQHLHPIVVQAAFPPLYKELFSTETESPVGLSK
Sequence of Tumor necrosis factor (Homo sapiens) (P01375 whole entry, looked up): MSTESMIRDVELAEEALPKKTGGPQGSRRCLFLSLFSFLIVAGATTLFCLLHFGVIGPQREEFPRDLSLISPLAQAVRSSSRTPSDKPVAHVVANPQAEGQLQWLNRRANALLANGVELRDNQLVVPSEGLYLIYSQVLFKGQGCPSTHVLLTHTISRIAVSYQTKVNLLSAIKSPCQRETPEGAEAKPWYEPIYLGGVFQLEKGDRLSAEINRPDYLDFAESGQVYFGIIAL

CCCOC(=O)c1ccccc1C(=O)OCCC
inactive: max response [1] -20.7% and -19.5% | activity change % (negative = inhibition) [2] 0.697% and -6.62% | Potency [3] | Potency [4] | activation [5] -4.2% and 2.37% | activation [6] -0.812% and -1.55% | outcome [7] | Potency [8] | activation [9] -1.57% and -0.202% | Potency [10] | outcome [11] | Potency [12] | max response [13] 2.53% and -0.566% | max response [14] -2.21% and -12.8% | Potency [15] | Potency [16] | Potency [17] | activation [18] -6.75% [at 17.1 µM, percent relative to cAMP agonist control] | activity change, negative = inhibition [19] -25.7% [at 12.7 µM] | activity change, negative = inhibition [20] -2.66% [at 30.8 µM] | activation [21] 23.9% [at 30.8 µM] | max response [22] 4.44% and -1.18% | outcome [23]
